Screening results: PubChem BioAssay, National Center for Advancing Translational Sciences (NCATS)
RORgamma inh = ROR gamma (mouse) transcription inhibition; 310,000 tested, 5.4% active; Potency, µM (top dose mostly 53.6 µM), for the others: at the highest dose activity change, negative = inhibition, usual class: inhibitors; Drosophila S2 Gal4-RORgamma UAS-luciferase reporter, 20 h; P51450; also: potency is read from the fitted curve at half-maximal effect; nearly all actives have a fitted effect of over 60% in size
Target sequence (P51450 whole entry, looked up, the tested form may be a part): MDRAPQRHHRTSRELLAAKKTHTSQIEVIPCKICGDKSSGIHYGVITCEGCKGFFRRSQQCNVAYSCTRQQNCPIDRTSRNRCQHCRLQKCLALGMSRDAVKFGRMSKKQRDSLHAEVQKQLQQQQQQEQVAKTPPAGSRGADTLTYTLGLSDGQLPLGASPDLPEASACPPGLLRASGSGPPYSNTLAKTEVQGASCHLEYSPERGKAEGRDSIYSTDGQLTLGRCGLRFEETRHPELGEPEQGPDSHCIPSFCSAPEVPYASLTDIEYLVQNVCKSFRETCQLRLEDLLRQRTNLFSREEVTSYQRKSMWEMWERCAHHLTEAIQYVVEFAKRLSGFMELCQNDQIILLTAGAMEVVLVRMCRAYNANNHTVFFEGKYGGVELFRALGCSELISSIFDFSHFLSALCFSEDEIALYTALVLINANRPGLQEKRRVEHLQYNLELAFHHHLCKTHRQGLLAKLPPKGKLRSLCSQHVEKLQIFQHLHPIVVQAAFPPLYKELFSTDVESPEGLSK
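Stable Schneider cell line, Gal4 DNA-binding domain fused to ROR gamma, UAS-luciferase. Cmpd 1 hr RT → CuSO4 700 uM final → 20 hr RT → luciferase reagent 10 min → luminescence.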
TDP1 cell noCPT = qHTS for Inhibitors of human tyrosyl-DNA phosphodiesterase 1 (TDP1): qHTS in cells in absence of CPT. DT40 Tdp1-/- hTDP1 cells, no CPT, ATP luminescence, 48 h. Potency, µM (highest dose often 46.2 µM), without a hit: top-dose activity change, negative = growth inhibition, hits mostly inhibitors. 420,000 tested, 15% active; also: potency is read from the fitted curve at half-maximal effect; nearly all actives have a fitted effect of over 55% in size
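Camptothecin absent (DMSO only). Human TDP1-complemented DT40 knockout cells, 400 cells/well, 37 °C for minimum 48 hr; ATP measured via CellTiter-Glo, 30 min dark incubation, luminescence.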
LDHA block = blocks human lactate dehydrogenase A. AID 1347041. 480,000 tested, 0.15% active. purified LDHA, NADH/diaphorase-resazurin fluorescence; hits give low values. P00338. activity change, % (values are at about 110 or 230 µM); in the data active = activity change below about -30%; inconclusive = mostly about -25% to -30%;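 also: plate controls were DMSO wells for no effect and wells without enzyme for full effect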
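Resorufin fluorescence (ex540/em590), read at 0 and 20 min after diaphorase/resazurin addition, reports the NADH left after a 5 min room-temperature reaction of 2 nM human LDH5 with 0.06 mM NADH and 0.2 mM pyruvate.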
DT40 TDP1 CPT = DT40-hTDP1 cell growth loss with CPT | AID 686979 | chicken DT40 Tdp1-/-;hTDP1 cells + 20 nM CPT, ATP luminescence, 48 h | 420,000 tested, 12% active | Potency, µM (top dose mostly 46.2 µM), for the others: top-dose activity change, negative = growth inhibition, actives largely listed as inhibitors; also: potency is read from the fitted curve at half-maximal effect; nearly all actives have a fitted effect of over 55% in size
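Chicken DT40 Tdp1-/- cells stably complemented with human TDP1 were seeded at 400 cells/well in medium containing 20 nM camptothecin, exposed to pin-transferred compounds, and grown at 37 °C for at least 48 hr. Viability was read as ATP luminescence.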
IL1B secr inh = inflammasome signaling inhibition, IL-1 beta readout | activity change, % at 57.5 µM | 360,000 tested, 4.7% active | THP-1 LPS/ATP IL-1B secretion, AlphaLISA, 16 h; hits give low values | AID 743279; in the data active = activity change below about -50%; inconclusive = mostly about -30% to -49%
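Secreted IL-1B measured by AlphaLISA bead assay after 16 h compound exposure of THP-1 cells; compounds (final up to 57.5 uM) added 1 h before LPS (250 ng/mL) and ATP (1.25 mM) stimulation; lower signal means less secretion.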
VP16 counter = Gal4-VP16 reporter inhibition counter-screen | Drosophila S2 Gal4-VP16 UAS-luciferase, luminescence, 20 h | Potency, µM (doses to about 53.6 µM), for the others: at the highest dose activity, negative = inhibition, usual class: inhibitors | 310,000 tested, 3.5% active | AID 2546;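 also: Gal4-VP16 expression switched on by copper sulfate through the metallothionein promoter; potency is read from the fitted curve at half-maximal effect; nearly all actives have a fitted effect of over 50% in size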
Numbers without * were called inactive; [ ] = another dose, or the depositor's remark. Compounds with a hit are over-represented: about 18% of the library has one in this group of screens. Unless noted, calls follow the shape of the dose curve; as a rule, active = well fitted curve in the direction sought with a large enough effect; inconclusive = small, poorly fitted or top-dose-only effect, or another doubt; inactive = no such curve, though single readings can be large; an effect the other way counts as inactive or inconclusive. Unless noted, % is scaled to controls: 0 for no effect and ±100 for the full control effect.

Cc1c(C(=O)OCCOc2c(Cl)cc(Cl)cc2Cl)sc(=S)n1C was read as LDHA block 11.
For CCCCN(CC)C(=O)CCNC(=O)Cn1cnc2sc3c(c2c1=O)CCCC3 the results were LDHA block 1.
For COc1ccc(Cc2nc3ccc(C(=O)N(C)CCc4cnn(C)c4)cc3o2)cc1OC the results were TDP1 cell noCPT 8.2µM*, LDHA block -10, DT40 TDP1 CPT inconclusive and IL1B secr inh inactive.
Screening CCCOc1ccc(/C=C(/C#N)c2nc3ccccc3[nH]2)cc1OCC returned LDHA block 1.
Screening CC(=O)Nc1sc2c(c1-c1ccc(N(C)C)cc1)CCNC2 returned LDHA block 36.
Screening CCC(OC(=O)C(CC(C)C)NC(=O)c1ccccc1)C(=O)Nc1nnc(C)s1 (stereo unspecified) returned TDP1 cell noCPT 5.8µM*, LDHA block -1, DT40 TDP1 CPT inconclusive and IL1B secr inh 17.
Cc1nn(-c2ccccc2)c2c1N(CC(=O)N1CCN(c3ccccc3F)CC1)C(=O)CS2 was read as TDP1 cell noCPT inconclusive, LDHA block -13 and DT40 TDP1 CPT 18µM*.
`O=C(COC(=O)c1cc(-c2ccc(F)cc2)nc2ccccc12)NC1CC1` gave LDHA block -6.
CCCCCCCCC(=O)N/N=C(\C)c1ccco1 was read as RORgamma inh inconclusive, TDP1 cell noCPT -27%, LDHA block -1, DT40 TDP1 CPT inconclusive, IL1B secr inh 5 and VP16 counter 5%.
For Oc1ccc(/C=N/Nc2cc(N3CCCC3)nc(N3CCCC3)n2)cc1 the results were RORgamma inh 3%, TDP1 cell noCPT inconclusive, LDHA block 14, DT40 TDP1 CPT inconclusive, IL1B secr inh -101* and VP16 counter -26%.
`COC(=O)CSc1ccccc1C(=O)OC` gave RORgamma inh 15%, TDP1 cell noCPT -9%, LDHA block 4, DT40 TDP1 CPT 0%, IL1B secr inh 0 and VP16 counter -8%.
Screening COc1cccc(NC(=O)CN(C)C(=O)CNC(=O)c2ccc3ccccc3c2)c1 returned TDP1 cell noCPT 5%, LDHA block 0, DT40 TDP1 CPT -1% and IL1B secr inh -100*.
For CC(=O)N1CCC2(CC1)CC(=O)c1ccc(OCC(=O)NC3Cc4ccccc4C3)cc1O2 the results were LDHA block -10.
Screening COc1ccc(-c2nnc(SCC(=O)Nc3c(C)cccc3C)nc2-c2ccc(OC)cc2)cc1 returned TDP1 cell noCPT 1.8µM*, LDHA block -6 and DT40 TDP1 CPT inconclusive.
Screening Cc1ccc(/C=N/NC(=O)c2cc(C3CC3)nc3ccccc23)o1 returned RORgamma inh inconclusive, TDP1 cell noCPT 3.7µM*, LDHA block -2, DT40 TDP1 CPT 4.1µM*, IL1B secr inh 59 and VP16 counter inconclusive.
Cc1ccccc1C1c2[nH]c3ccccc3c2C[C@H]2C(=O)N(c3ccccc3C(=O)NCCN3CCOCC3)C(=O)N12 (stereo partly specified) was read as RORgamma inh 20%, TDP1 cell noCPT inconclusive, LDHA block -14, DT40 TDP1 CPT inconclusive, IL1B secr inh -1 and VP16 counter 0%.
Cc1ccc(-c2nc(CS(=O)CC(=O)N3CCN(c4ccc(Cl)cc4)CC3)c(C)o2)cc1 (stereo unspecified) was read as TDP1 cell noCPT 21µM*, LDHA block 3 and DT40 TDP1 CPT 16µM*.
Screening CCOc1c(Br)cc(C(=O)Nc2cccc(S(=O)(=O)N3CCOCC3)c2)cc1OC returned TDP1 cell noCPT 23µM*, LDHA block 3, DT40 TDP1 CPT inconclusive and IL1B secr inh -20.
O=C(/C=C/c1ccco1)NC(=S)Nc1ccc(Cl)cn1 was read as RORgamma inh 8.9µM*, TDP1 cell noCPT -2%, LDHA block -2, DT40 TDP1 CPT -25%, IL1B secr inh 42 and VP16 counter inconclusive.
C(=N\N1CCN(C2c3ccccc3-c3ccccc32)CC1)/c1ccccn1 was read as RORgamma inh 7.1µM*, TDP1 cell noCPT 16µM*, LDHA block -4, DT40 TDP1 CPT 21µM*, IL1B secr inh -14 and VP16 counter inconclusive.
For Cc1[nH]c2ccccc2c1C(=O)COC(=O)c1ccccc1O the results were TDP1 cell noCPT -27%, LDHA block -6, DT40 TDP1 CPT -2% and IL1B secr inh -1.
For COC(=O)c1scc(-c2ccc(C)cc2)c1S(=O)(=O)N1CCN(c2ccc(F)cc2)CC1 the results were TDP1 cell noCPT 1.8µM*, LDHA block 0 and DT40 TDP1 CPT 8.2µM*.
`Nc1nc(-c2ccccc2)c(N=Nc2ccc(Cl)cc2)s1` gave RORgamma inh 3%[10 µM], TDP1 cell noCPT -11%, LDHA block -1, DT40 TDP1 CPT 1%, IL1B secr inh -7 and VP16 counter -1%.
`CCn1c(SCc2ccccc2Cl)nc2ccccc21` gave RORgamma inh 10µM*, TDP1 cell noCPT inconclusive, LDHA block 0, DT40 TDP1 CPT -24%, IL1B secr inh -4 and VP16 counter -5%.
For Cc1c(NC(=O)c2ccccc2NC(=O)c2ccccc2)cccc1C(=O)O the results were RORgamma inh -16%, TDP1 cell noCPT 13%, LDHA block -9, DT40 TDP1 CPT 3%, IL1B secr inh -9 and VP16 counter -3%.
Cn1c(-c2cccs2)nc2ccccc21 was read as RORgamma inh 13µM*, TDP1 cell noCPT inconclusive, LDHA block -7, DT40 TDP1 CPT -2%, IL1B secr inh -5 and VP16 counter 5%.
`O=C(/C=C/c1ccccc1)Nc1ncn[nH]1` gave RORgamma inh 14µM*, TDP1 cell noCPT 10µM*, LDHA block 1, DT40 TDP1 CPT 7.3µM*, IL1B secr inh -108* and VP16 counter inconclusive.
For Cc1cccc(/C=N/NC(=O)CCc2ccccc2)c1 the results were LDHA block 7.
Screening COc1ccc(/C=C/c2nc3ccccc3[nH]c2=O)cc1 returned LDHA block -24.
For Cc1[nH]c2ccccc2c1C(=O)C(C)OC(=O)c1ccc(F)cc1Cl (stereo unspecified) the results were LDHA block 7.
Screening CCCCn1c(SCc2nc(N)nc(Nc3ccccc3C)n2)nc2ccccc2c1=O returned RORgamma inh 1%, TDP1 cell noCPT 18µM*, LDHA block -5, DT40 TDP1 CPT inconclusive, IL1B secr inh -28 and VP16 counter 17%.
